# Assay results reported in PubChem BioAssay (EPA / NIEHS).
# Results filed as inconclusive are left out. Calls of active or inactive are those of the source. The calls were made as follows, unless noted: active = hit-call score of the fitted dose curve at least 0.9, where 1 is the maximum; inconclusive = response in the unintended direction; inactive = score below 0.9.
# Assays:
# [1] = tested on: Thyroperoxidase (TPO), gene 54314; assay: CCTE_Simmons_AUR_rTPO: CCTE's Amplex UltraRed Assay for Thyroperoxidase (TPO) Inhibition, Simmons Lab (AID 2283662);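 as to AC50: potency for loss of signal meaning inhibition of peroxidase activity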
# Method in brief: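 Endpoint is decreased Amplex UltraRed fluorescence after a 30-min, 37C reaction of rat thyroid microsomes with 300 uM H2O2. Eight test concentrations (5 nM–87.5 uM final) in 0.5% DMSO, three biological replicates each.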
# [2] = CCTE_Simmons_CellTiterGLO_HEK293T: Viability Assessment in CCTE's Assays for Thyroperoxidase (TPO) Inhibition, Simmons Lab (AID 2283665)
# Method in brief: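 ATP depletion measured in HEK293T cells after 24 h dosing (8 concentrations, 5 nM–87.5 uM final; DMSO 0.5%) using CellTiter-Glo luminescence; curves fit for loss of signal against DMSO baseline.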
# [3] = target: Luciferin 4-monooxygenase (Photinus pyralis) (UniProt P08659); assay: CCTE_Simmons_QuantiLum_inhib_2: CCTE's Firefly Luciferase Inhibition Assay, Simmons Lab (AID 2283767)
# Method in brief: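 Eight-point titrations of each chemical, 5 nM–87.5 uM final in 0.5% DMSO, were run in three biological replicates against recombinant luciferase for 30 min at 37C. Bioluminescence signal loss, read on reagent injection, gave the inhibition endpoint.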
# [4] = target: Retinoic acid receptor alpha (Homo sapiens) (UniProt P10276); assay: ATG_RARa_TRANS: Attagene TRANS-FACTORIAL HepG2 Assay for human Retinoic Acid Receptor alpha (RARa) (AID 2283005)
# Method in brief: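 HepG2 cells transiently transfected with multiple reporter units expressing chimeric RARα-GAL4 fusion, with GAL4-UAS-driven reporters. After 24 h compound exposure, reporter mRNA induction quantified by RT-PCR and capillary electrophoresis with fluorescent labeling; gain-of-signal fitted relative to DMSO control.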
# [5] = target: rat Thyrotropin Releasing Hormone Receptor (TRH), Trhr (gene 25570) (UniProt Q01717); assay: NVS_GPCR_rTRH: NovaScreen (NVS) G Protein-Coupled Receptor Assay for rat Thyrotropin Releasing Hormone Receptor (TRH) (AID 2283329);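 also: hit means lower bound tracer signal versus DMSO baseline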
# Method in brief: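 Test compounds are screened at 25 uM in duplicate against radioligand binding in rat forebrain membranes, with active pairs followed up over a concentration range. Detection uses filter-based radiodetection after a 4 h exposure.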
# [6] = read-out: Vascular cell adhesion molecule 1 (VCAM1), VCAM1 (gene 7412); assay: BSK_MyoF_VCAM1: BioMAP Diversity Plus: MyoF Assay for Vascular cell adhesion molecule 1 (VCAM1) Biomarker Activity (AID 2284231; active = hit-call score of the fitted dose curve at least 0.9, where 1 is the maximum; inactive = score below 0.9); details: primary human lung fibroblasts
# Method in brief: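 Primary human lung fibroblasts were dosed with test chemical for 24 h, then cell-surface VCAM-1 was measured by ELISA. Activity was fitted in the positive direction against DMSO as negative control and baseline.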
# [7] = read-out: Plasminogen activator inhibitor-1 (PAI1), SERPINE1 (gene 5054); assay: BSK_MyoF_PAI1: BioMAP Diversity Plus: MyoF Assay for Plasminogen activator inhibitor-1 (PAI1) Biomarker Activity (AID 2284256; active = hit-call score of the fitted dose curve at least 0.9, where 1 is the maximum; inactive = score below 0.9;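 as to outcome: PAI-1 protein level measured by ELISA in fibroblast cultures; PAI-1 read 24 h after compound addition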); details: primary human lung fibroblasts
# Method in brief: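 ELISA read-out of PAI-1 from primary human lung fibroblast cultures 24 h after dosing; gain-of-signal fit versus DMSO control.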
# [8] = BSK_MyoF_SRB: Viability Assessment in the BioMAP Diversity Plus: MyoF Assay (AID 2284267; active = hit-call score of the fitted dose curve at least 0.9, where 1 is the maximum; inactive = score below 0.9;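 also: total protein by SRB absorbance in parallel cultures as cytotoxicity measure; cells assessed 24 h after compound addition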); details: primary human lung fibroblasts
# Method in brief: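 In this viability endpoint, fibroblasts from human lung are treated for 24 h, TCA-fixed, SRB-stained (0.1%) and read at 560 nm. Gain of signal relative to DMSO defines activity.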
# [9] = read-out: Matrix Metallopeptidase 1 (MMP1), MMP1 (gene 4312); assay: BSK_MyoF_MMP1: BioMAP Diversity Plus: MyoF Assay for Matrix Metallopeptidase 1 (MMP1) Biomarker Activity (AID 2284268; active = hit-call score of the fitted dose curve at least 0.9, where 1 is the maximum; inactive = score below 0.9); details: primary human lung fibroblasts
# Method in brief: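 ELISA readout of MMP1 in primary human lung fibroblast cultures, 24 h post-dosing. Gain of signal versus DMSO vehicle control defines activity. Parallel SRB staining (0.1% after 10% TCA fixation, 560 nm) flags overt cytotoxicity.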
# [10] = read-out: TIMP metallopeptidase inhibitor 1 (TIMP1), TIMP1 (gene 7076); assay: BSK_MyoF_TIMP1: BioMAP Diversity Plus: MyoF Assay for TIMP metallopeptidase inhibitor 1 (TIMP1) Biomarker Activity (AID 2284269; active = hit-call score of the fitted dose curve at least 0.9, where 1 is the maximum; inactive = score below 0.9); details: primary human lung fibroblasts
# Method in brief: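 TIMP-1 levels were determined by ELISA in human lung fibroblasts treated for 24 h. DMSO served as negative control and baseline for upward curve fitting.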
# [11] = target: human Retinoic Acid Receptor beta (RARb), RARB (gene 5915) (UniProt P10826); assay: ATG_RARb_TRANS: Attagene TRANS-FACTORIAL HepG2 Assay for human Retinoic Acid Receptor beta (AID 2283004)
# Method in brief: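 HepG2 cells transiently transfected with multiplexed GAL4-UAS reporter units expressing chimeric NR–Gal4 fusions; 24 h compound exposure. Reporter mRNA quantified by RT-PCR, 6-FAM labelling, HpaI digestion and capillary electrophoresis; gain-of-signal fitted against DMSO baseline.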
# [12] = target: Nuclear receptor subfamily 1 group I member 3 (Homo sapiens) (UniProt Q14994); assay: ATG_CAR_TRANS: Attagene TRANS-FACTORIAL HepG2 Assay for human Constitutive Androstane Receptor (CAR) (AID 2282969); details: HepG2 Attagene TRANS-FACTORIAL CAR reporter;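 also: activators raise reporter mRNA above DMSO so AC50 marks induction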
# Method in brief: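 Steps: transient transfection of HepG2 with multiple GAL4-UAS reporter units; 24 h compound incubation; RNA isolation, RT-PCR, 6-FAM primer extension, HpaI digest; capillary electrophoresis. Gain-of-signal relative to DMSO negative control.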
# [13] = target: human Peripheral-type Benzodiazepine Receptor (PBR), TSPO (gene 706) (UniProt P30536); assay: NVS_MP_hPBR: NovaScreen (NVS) Membrane Protein Assay for human Peripheral-type Benzodiazepine Receptor (PBR) (AID 2283331);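 also: hits reduce radioligand binding relative to DMSO baseline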
# Method in brief: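 Using human colon-derived membranes, this one-endpoint binding test reads radioligand loss by scintillation after 1 h. Screening started at 25 uM in duplicate, with positive and negative controls on every plate, and actives moved to dose series.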
# [14] = target: Bile acid receptor (Homo sapiens) (UniProt Q96RI1); assay: OT_FXR_FXRSRC1_0480: Odyssey Thera (OT) 8-hour HEK293T Protein-Complementation Assay for Farnesoid X receptor/SRC-1 Co-activator (AID 2283383)
# Method in brief: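 Readings were taken 8 h after dosing HEK293T cells in a split-reporter complementation format pairing FXR with SRC-1. Increased fluorescence relative to DMSO-treated wells defined activity.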
# [15] = target: Bile acid receptor (Homo sapiens) (UniProt Q96RI1); assay: OT_FXR_FXRSRC1_1440: Odyssey Thera (OT) 24-hour HEK293T Protein-Complementation Assay for Farnesoid X receptor/SRC-1 Co-activator (AID 2283384)
# Method in brief: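 Single endpoint, analysed for increased fluorescence against DMSO controls. HEK293T cells carrying FXR and SRC-1 linked to complementary reporter halves were exposed to chemicals for 24 h before reading.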
# [16] = target: human Ephrin type-A Receptor 1 (EphA1), EPHA1 (gene 2041) (UniProt P21709); assay: NVS_ENZ_hEphA1: NovaScreen (NVS) Enzymatic Assay for human Ephrin type-A Receptor 1 (EphA1) (AID 2283158);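 also: activity is signal loss versus DMSO meaning EphA1 kinase inhibition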
# Method in brief: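 Cell-free enzymatic assay with recombinant EphA1 and fluorescent substrate; product separated by electrophoretic mobility shift, fluorescence intensity read 1 hour after dosing. Loss of signal versus DMSO baseline; primary duplicate screen at 25 uM, actives followed to 50 uM top concentration.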
# [17] = target: Androgen receptor (Homo sapiens) (UniProt P10275); assay: ATG_AR_TRANS: Attagene TRANS-FACTORIAL HepG2 Assay for human Androgen Receptor (AR) (AID 2282973); details: HepG2 Attagene TRANS-FACTORIAL AR reporter transcription
# Method in brief: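 HepG2 cells transiently transfected with multiplexed GAL4-UAS reporter units and chimeric NR-Gal4 fusion; 24 h compound exposure. Reporter mRNA measured by RT-PCR, 6-FAM labelling, HpaI digestion and capillary electrophoresis; gain-of-signal fitted relative to DMSO baseline.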
# [18] = target: human Retinoic Acid Receptor gamma (RARg), RARG (gene 5916) (UniProt P13631); assay: ATG_RARg_TRANS: Attagene TRANS-FACTORIAL HepG2 Assay for human Retinoic Acid Receptor gamma (RARg) (AID 2283009)
# Method in brief: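 Gain-of-signal relative to DMSO is reported from fluorescent capillary electrophoresis of RT-PCR reporter products. These came from HepG2 cells expressing transfected RARg-GAL4 chimeras with UAS reporters, harvested 24 h after dosing.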
# [19] = CCTE_Deisenroth_AIME_384WELL_CTox_Active: Cytotoxicity Assessment (CTOX) in CCTE's 384-well Estrogen Receptor Transactivation Assay with AIME metabolic competence (metabolism positive), Deisenroth Lab (AID 2284037);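 also: chemicals first conditioned 2 h by alginate-bound induced rat liver S9 before cells; activity means signal loss indicating cell death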
# Method in brief: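 VM7Luc4E2 breast cells received medium pre-incubated 2 h with chemical over alginate microspheres holding induced male Sprague Dawley rat liver S9; viability read 24 h later by protease-substrate fluorescence. Loss of signal, bidirectional fit, 0.002–200 uM.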
# [20] = CCTE_Deisenroth_AIME_384WELL_CTox_Inactive: Cytotoxicity Assessment (CTOX) in CCTE's 384-well Estrogen Receptor Transactivation Assay without AIME metabolic competence (metabolism negative), Deisenroth Lab (AID 2284039);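 also: cell viability via live-cell protease substrate cleaved to fluorescent probe; cells exposed 24 h to medium preincubated 2 h with alginate-water beads without S9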
# Method in brief: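 Fluorescence from a live-cell protease substrate, read after 24 h in VM7Luc4E2 cells, indicated viability. Test medium came from a 2 h AIME step without hepatic S9 (alginate-water microspheres); concentrations spanned 0.002 - 200 uM, single technical replicate per run.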
# Bile acid receptor (Homo sapiens), sequence (Q96RI1 whole entry, looked up): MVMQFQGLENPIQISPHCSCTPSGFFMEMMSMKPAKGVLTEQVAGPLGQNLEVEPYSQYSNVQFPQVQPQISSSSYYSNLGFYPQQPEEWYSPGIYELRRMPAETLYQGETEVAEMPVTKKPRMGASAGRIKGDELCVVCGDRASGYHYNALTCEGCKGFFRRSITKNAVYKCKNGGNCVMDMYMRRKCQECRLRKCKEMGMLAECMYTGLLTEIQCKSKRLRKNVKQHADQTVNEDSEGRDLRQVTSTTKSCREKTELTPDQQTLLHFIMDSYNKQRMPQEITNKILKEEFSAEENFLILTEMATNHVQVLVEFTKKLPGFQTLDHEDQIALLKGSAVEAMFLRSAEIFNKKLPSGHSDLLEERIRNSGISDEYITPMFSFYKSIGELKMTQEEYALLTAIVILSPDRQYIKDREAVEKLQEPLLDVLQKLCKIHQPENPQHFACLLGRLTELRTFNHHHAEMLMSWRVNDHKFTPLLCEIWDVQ
# human Retinoic Acid Receptor beta (RARb), RARB (gene 5915), sequence (P10826 whole entry, looked up, the tested form may be a part): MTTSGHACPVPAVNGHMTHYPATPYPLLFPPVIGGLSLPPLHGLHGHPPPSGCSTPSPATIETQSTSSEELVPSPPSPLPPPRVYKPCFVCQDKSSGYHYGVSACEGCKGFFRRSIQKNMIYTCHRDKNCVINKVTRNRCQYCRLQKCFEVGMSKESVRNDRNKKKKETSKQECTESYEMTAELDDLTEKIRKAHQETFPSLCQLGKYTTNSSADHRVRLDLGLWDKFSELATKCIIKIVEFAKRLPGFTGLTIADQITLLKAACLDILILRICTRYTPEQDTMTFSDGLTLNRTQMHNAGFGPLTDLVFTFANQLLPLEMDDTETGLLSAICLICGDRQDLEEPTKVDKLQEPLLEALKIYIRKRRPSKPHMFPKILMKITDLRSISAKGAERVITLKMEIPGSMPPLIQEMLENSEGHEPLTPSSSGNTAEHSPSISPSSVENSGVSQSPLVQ
# human Peripheral-type Benzodiazepine Receptor (PBR), TSPO (gene 706), sequence (P30536 whole entry, looked up): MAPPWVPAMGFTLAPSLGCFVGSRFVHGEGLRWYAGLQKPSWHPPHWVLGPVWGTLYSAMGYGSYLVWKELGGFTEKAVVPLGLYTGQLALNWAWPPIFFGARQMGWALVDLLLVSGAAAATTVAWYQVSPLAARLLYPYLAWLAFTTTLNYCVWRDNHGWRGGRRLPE
# Retinoic acid receptor alpha (Homo sapiens), sequence (P10276 whole entry, looked up, the tested form may be a part): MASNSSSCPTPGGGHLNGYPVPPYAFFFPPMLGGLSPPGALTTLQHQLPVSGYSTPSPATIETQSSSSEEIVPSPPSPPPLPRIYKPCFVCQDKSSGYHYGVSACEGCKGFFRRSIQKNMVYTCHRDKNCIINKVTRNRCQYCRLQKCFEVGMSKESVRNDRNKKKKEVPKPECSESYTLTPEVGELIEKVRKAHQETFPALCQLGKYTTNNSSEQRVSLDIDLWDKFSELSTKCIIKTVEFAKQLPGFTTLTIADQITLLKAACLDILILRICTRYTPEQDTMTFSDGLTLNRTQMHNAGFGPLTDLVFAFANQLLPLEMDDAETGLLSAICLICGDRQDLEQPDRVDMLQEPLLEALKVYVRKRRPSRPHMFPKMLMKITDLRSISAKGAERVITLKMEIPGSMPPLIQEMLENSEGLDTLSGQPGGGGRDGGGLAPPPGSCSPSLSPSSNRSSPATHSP
# Luciferin 4-monooxygenase (Photinus pyralis), sequence (P08659 whole entry, looked up): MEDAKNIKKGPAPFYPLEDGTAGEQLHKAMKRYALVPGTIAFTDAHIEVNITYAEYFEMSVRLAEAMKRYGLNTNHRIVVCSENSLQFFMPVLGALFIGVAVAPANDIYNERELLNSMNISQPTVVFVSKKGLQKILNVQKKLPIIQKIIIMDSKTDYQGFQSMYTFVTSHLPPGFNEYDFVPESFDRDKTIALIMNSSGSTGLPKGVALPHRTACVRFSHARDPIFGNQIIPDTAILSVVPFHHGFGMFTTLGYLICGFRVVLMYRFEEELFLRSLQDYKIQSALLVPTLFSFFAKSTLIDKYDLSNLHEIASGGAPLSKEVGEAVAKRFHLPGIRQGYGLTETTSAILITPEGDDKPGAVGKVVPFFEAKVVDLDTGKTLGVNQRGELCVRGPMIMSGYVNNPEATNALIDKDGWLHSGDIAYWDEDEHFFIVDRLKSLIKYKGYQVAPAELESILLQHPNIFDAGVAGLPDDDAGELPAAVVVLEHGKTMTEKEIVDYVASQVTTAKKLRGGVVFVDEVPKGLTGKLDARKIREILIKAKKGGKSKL
# Nuclear receptor subfamily 1 group I member 3 (Homo sapiens), sequence (Q14994 whole entry, looked up, the tested form may be a part): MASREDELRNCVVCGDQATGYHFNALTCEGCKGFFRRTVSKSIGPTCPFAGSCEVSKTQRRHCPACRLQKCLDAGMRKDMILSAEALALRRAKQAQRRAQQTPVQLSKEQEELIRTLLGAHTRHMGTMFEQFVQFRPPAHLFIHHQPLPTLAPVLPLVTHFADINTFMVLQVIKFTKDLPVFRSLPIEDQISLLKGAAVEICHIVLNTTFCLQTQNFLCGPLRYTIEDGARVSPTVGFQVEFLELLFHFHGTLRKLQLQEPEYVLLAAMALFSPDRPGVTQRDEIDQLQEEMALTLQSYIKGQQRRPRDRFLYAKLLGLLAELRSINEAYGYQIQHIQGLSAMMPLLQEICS
# human Retinoic Acid Receptor gamma (RARg), RARG (gene 5916), sequence (P13631 whole entry, looked up, the tested form may be a part): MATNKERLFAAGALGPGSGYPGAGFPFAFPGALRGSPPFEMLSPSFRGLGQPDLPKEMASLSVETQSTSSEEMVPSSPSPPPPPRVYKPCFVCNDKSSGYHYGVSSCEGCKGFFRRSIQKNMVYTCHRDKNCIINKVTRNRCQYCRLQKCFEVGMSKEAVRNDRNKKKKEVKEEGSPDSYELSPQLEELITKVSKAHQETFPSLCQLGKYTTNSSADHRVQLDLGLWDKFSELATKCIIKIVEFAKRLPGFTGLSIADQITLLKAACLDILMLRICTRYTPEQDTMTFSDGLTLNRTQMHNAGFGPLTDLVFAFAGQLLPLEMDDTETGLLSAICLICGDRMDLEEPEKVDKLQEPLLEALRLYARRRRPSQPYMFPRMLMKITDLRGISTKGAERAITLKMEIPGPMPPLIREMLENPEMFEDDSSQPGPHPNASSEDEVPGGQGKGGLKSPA
# human Ephrin type-A Receptor 1 (EphA1), EPHA1 (gene 2041), sequence (P21709 whole entry, looked up): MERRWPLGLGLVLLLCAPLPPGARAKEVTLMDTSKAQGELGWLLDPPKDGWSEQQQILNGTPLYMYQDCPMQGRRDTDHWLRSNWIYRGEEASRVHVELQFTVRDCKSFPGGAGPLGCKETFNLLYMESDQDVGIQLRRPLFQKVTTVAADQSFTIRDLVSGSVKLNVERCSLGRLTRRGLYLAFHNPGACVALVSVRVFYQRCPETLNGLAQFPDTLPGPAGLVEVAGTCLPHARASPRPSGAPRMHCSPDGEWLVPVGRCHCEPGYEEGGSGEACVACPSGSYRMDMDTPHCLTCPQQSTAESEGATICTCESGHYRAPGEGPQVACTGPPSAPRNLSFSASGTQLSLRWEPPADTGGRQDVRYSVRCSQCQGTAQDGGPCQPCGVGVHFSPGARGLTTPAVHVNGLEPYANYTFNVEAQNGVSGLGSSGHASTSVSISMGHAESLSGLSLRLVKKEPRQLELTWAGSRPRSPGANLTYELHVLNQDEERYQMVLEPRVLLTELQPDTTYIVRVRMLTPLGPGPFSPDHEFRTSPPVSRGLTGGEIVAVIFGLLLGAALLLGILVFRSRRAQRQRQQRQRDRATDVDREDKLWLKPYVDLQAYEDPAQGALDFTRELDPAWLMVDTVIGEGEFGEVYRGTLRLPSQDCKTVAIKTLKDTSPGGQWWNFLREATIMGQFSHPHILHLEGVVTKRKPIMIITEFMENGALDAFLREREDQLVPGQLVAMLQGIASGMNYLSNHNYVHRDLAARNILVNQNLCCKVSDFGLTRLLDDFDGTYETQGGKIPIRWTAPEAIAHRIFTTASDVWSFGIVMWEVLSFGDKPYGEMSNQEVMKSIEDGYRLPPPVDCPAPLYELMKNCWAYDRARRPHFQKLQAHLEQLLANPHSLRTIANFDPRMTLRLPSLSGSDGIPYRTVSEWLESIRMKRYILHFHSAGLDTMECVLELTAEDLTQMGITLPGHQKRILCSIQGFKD
# Androgen receptor (Homo sapiens), sequence (P10275 whole entry, looked up, the tested form may be a part): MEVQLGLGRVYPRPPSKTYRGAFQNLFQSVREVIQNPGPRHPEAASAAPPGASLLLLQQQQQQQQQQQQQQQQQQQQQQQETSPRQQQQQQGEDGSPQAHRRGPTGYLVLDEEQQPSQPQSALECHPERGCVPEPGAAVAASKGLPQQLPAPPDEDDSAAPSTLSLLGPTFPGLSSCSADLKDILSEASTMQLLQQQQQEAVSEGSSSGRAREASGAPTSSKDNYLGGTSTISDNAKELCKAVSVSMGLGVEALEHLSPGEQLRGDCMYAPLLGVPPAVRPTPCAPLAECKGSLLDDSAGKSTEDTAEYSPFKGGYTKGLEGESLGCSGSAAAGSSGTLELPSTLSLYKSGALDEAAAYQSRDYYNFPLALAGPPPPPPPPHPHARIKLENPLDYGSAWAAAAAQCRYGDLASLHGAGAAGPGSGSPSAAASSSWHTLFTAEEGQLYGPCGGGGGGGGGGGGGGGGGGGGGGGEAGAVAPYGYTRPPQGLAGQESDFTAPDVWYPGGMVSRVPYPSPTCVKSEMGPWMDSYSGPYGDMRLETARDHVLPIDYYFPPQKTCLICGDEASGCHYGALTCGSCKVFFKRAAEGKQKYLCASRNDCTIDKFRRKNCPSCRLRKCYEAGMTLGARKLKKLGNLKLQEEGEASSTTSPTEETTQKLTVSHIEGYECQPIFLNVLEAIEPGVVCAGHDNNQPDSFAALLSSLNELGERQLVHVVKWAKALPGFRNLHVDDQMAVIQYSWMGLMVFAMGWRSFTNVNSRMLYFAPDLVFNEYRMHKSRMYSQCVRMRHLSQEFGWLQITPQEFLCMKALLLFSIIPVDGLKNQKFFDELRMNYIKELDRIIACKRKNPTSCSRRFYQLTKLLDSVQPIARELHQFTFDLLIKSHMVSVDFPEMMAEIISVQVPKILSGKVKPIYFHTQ
smiles,measurement,setting,value
CC(C)c1ccc(O)cc1,AC50,[1],2.24 µM (active)
same,outcome,[2],inactive
same,outcome,[3],inactive
C[N+](C)=CCl,outcome,[4],inactive
CCCC=NO,outcome,[5],inactive
CCC(C)c1cc([N+](=O)[O-])cc([N+](=O)[O-])c1OC(=O)C=C(C)C (configuration not stated),AC50,[6],3.66 µM (active)
same,AC50,[7],11.6 µM (active)
same,AC50,[8],20.8 µM (active)
same,outcome,[9],inactive
same,AC50,[10],13.5 µM (active)
CC[N+](=O)[O-],outcome,[11],inactive
CCCCCCCCCCCC#N,outcome,[12],inactive
same,AC50,[6],30.7 µM (active)
same,AC50,[8],30.5 µM (active)
same,AC50,[9],33.7 µM (active)
same,AC50,[10],31.4 µM (active)
[N-]=[N+]=CC(=O)OC[C@H](N)C(=O)O,outcome,[4],inactive
CCc1cc(C)cc(CC)c1-c1c(OC(=O)C(C)(C)C)n2n(c1=O)CCOCC2,outcome,[13],inactive
same,outcome,[6],inactive
same,outcome,[7],inactive
same,outcome,[8],inactive
same,outcome,[9],inactive
same,outcome,[10],inactive
O=C1Nc2ccc(Cl)cc2C(c2ccccc2)=NC1O (configuration not stated),outcome,[14],inactive
same,outcome,[15],inactive
CCC(C)(C)O,outcome,[12],inactive
same,outcome,[16],inactive
N#Cc1cc(I)c(O)c(I)c1,outcome,[12],inactive
same,outcome,[17],inactive
same,outcome,[11],inactive
same,outcome,[4],inactive
same,outcome,[18],inactive
Cc1ncc(C[n+]2csc(CCO)c2C)c(N)n1,outcome,[16],inactive
CC1=CP(=O)(c2ccccc2)CC1 (configuration not stated),outcome,[17],inactive
C=CC(=O)OCC(CC)CCCC (configuration not stated),outcome,[1],inactive
same,outcome,[2],inactive
same,outcome,[3],inactive
same,outcome,[6],inactive
same,outcome,[7],inactive
same,outcome,[8],inactive
same,outcome,[9],inactive
same,outcome,[10],inactive
O=C(NCNC(=O)NC1C(=O)NC(=O)N1CO)NC1C(=O)NC(=O)N1CO (configuration not stated),outcome,[4],inactive
same,outcome,[18],inactive
same,outcome,[14],inactive
same,outcome,[15],inactive
CCOP(=O)(OCC)Oc1ccc([N+](=O)[O-])cc1,outcome,[13],inactive
same,outcome,[14],inactive
same,outcome,[15],inactive
O=S(=O)(O)OOS(=O)(=O)O,outcome,[5],inactive
same,outcome,[19],inactive
same,outcome,[20],inactive
CN1C(=O)CCS(=O)(=O)C1c1ccc(Cl)cc1 (configuration not stated),outcome,[11],inactive
same,outcome,[18],inactive
c1ccc(P(c2ccccc2)c2ccccc2)cc1,AC50,[1],40.2 µM (active)
same,outcome,[3],inactive
CC(C)CCCCCCCOP(=O)(Oc1ccccc1)Oc1ccccc1,AC50,[13],6.03 µM (active)
same,AC50,[6],8.84 µM (active)
same,AC50,[7],12.8 µM (active)
same,AC50,[8],11.3 µM (active)
same,AC50,[9],5.17 µM (active)
same,AC50,[10],20 µM (active)
